{"source": "PubChem BioAssay (NCATS)", "key": {"[1]": {"molecular_target": "Pyruvate kinase (Leishmania mexicana) (UniProt Q27686)", "sequence (Q27686 2-499 E452W)": "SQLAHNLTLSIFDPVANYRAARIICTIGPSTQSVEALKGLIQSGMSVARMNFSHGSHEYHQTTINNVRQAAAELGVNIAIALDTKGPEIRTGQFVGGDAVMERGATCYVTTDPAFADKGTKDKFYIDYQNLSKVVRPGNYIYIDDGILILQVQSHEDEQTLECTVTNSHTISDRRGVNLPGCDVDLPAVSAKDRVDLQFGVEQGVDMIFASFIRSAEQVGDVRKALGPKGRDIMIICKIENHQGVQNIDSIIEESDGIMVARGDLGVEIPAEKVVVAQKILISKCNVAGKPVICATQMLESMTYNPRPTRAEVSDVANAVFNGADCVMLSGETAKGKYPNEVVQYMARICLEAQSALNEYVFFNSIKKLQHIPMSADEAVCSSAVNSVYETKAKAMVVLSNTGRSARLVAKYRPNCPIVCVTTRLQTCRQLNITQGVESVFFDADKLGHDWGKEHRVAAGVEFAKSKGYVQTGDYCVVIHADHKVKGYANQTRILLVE", "experiment": "qHTS Validation Assay for Inhibitors of Leishmania Mexicana Pyruvate Kinase (AID 945)", "conditions": "purified L. mexicana pyruvate kinase, enzyme activity, E451W mutant enzyme; series mostly up to 57.5 µM", "how_it_was_run": "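Compounds are tested as eight-point concentration series. Reactions contain 0.2 nM LmPYK E451W, 0.5 mM PEP, 0.1 mM ADP, 7 mM MgCl2 and 50 mM KCl at pH 7.2, run 1 h at room temperature, then read by PKLight luminescence.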"}, "[2]": {"molecular_target": "Pyruvate kinase PKM (Homo sapiens) (UniProt P14618)", "sequence (P14618 whole entry, looked up)": "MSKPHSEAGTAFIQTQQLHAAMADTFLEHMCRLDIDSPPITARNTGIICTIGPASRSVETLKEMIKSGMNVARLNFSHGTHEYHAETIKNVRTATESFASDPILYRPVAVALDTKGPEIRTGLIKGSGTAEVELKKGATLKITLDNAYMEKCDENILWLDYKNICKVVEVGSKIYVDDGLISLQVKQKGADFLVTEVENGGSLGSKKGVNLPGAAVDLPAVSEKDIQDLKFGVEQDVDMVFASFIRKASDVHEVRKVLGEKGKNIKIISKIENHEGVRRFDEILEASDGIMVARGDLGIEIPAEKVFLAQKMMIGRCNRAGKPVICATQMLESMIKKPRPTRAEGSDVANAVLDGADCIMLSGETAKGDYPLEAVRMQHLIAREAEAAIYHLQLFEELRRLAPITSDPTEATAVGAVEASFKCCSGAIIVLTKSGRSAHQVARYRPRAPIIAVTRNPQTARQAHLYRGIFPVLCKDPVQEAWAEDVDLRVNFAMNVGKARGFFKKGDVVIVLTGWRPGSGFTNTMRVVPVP", "experiment": "qHTS Assay for Activators of Human Muscle Pyruvate Kinase (AID 954; active means well fitted curve in the direction sought with a large enough effect, not every such curve was filed as active)", "conditions": "purified human muscle pyruvate kinase, luciferase-coupled luminescence, 1 h; series mostly up to 57.5 µM", "how_it_was_run": "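Luminescence from a luciferase ATP-detection/stop reagent reported PKM2 activity. Reactions contained 0.1 nM purified human enzyme, 0.5 mM PEP, 0.1 mM ADP and 7 mM MgCl2 at pH 7.2, run 1 h at RT.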"}, "[3]": {"experiment": "MultiTox-Fluor Cytotoxicity Assay - LYMP1-001 - Dead Cells (AID 946)", "conditions": "LYMP1-001 lymphoblastoid cells, dead-cell protease fluorescence; series mostly up to 92.2 µM", "how_it_was_run": "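AC50 from Hill fit of concentration-response; data normalized to DMSO (basal) and 15 uM tetraoctylammonium bromide (100%). LYMP1-001 lymphoblastoid cells, 2500/well, 16 hr compound at 37 C; dead-cell protease fluorescence, Ex/Em 485/520.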"}, "[4]": {"experiment": "MultiTox-Fluor Cytotoxicity Assay - LYMP1-001 - Live Cells (AID 947)", "conditions": "LYMP1-001 lymphoblastoid cells, live-cell protease fluorescence viability; series mostly up to 92.2 µM"}, "[5]": {"experiment": "Cell Viability - LYMP1-002 - Assay at 16 hr (AID 948)", "conditions": "LYMP1-002 lymphoblastoid cell viability; series mostly up to 92.2 µM", "how_it_was_run": "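ATP luminescence (CellTiter-Glo) was measured after 16 hr compound exposure at 37 C of 2500 lymphoblastoid LYMP1-002 cells per well. Concentration-response curves were fitted with the Hill equation to give AC50.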"}, "[6]": {"experiment": "MultiTox-Fluor Cytotoxicity Assay - LYMP1-002 - Live Cells (AID 955)", "conditions": "LYMP1-002 lymphoblastoid live-cell protease fluorescence viability; series mostly up to 46.1 µM", "how_it_was_run": "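Read-out is live-cell protease activity (cell-permeant GF-AFC substrate, fluorescence Ex/Em=405/510), where a decrease indicates acute toxicity. Human lymphoblastoid cells were treated 16 hours at 37 C in a concentration series, and AC50 values came from standard Hill modelling.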"}, "[7]": {"experiment": "MultiTox-Fluor Cytotoxicity Assay - LYMP1-002 - Dead Cells (AID 960); further: nearly all actives have a fitted effect of over 60% in size", "conditions": "LYMP1-002 lymphoblastoid cells, dead-cell protease fluorescence; series mostly up to 46.1 µM", "how_it_was_run": "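LYMP1-002 cells 2500/well; 5 hr 37 C pre-incubation; compound 16 hr 37 C; MultiTox-Fluor reagent 60 min RT; dead-cell fluor Ex/Em 485/520. Norm. to DMSO (0%) vs 15 uM tetraoctylammonium bromide (100%); Hill AC50.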"}, "[8]": {"experiment": "MultiTox-Fluor Cytotoxicity Assay - LYMP1-003 - Dead Cells (AID 961); further: nearly all actives have a fitted effect of over 70% in size", "conditions": "LYMP1-003 lymphoblastoid cells, dead-cell protease fluorescence; series mostly up to 92.2 µM", "source_text": "NIH Chemical Genomics Center [NCGC]\nNIH Molecular Libraries Screening Centers Network [MLSCN]\nNational Institutes of Environmental Health Sciences [NIEHS]\nNational Toxicology Program [NTP]\nWe have developed a 1536-well cell-based assay for quantitative high throughput screening (qHTS) against a number of cell lines to determine in vitro cytotoxicity of small molecules. This particular assay uses a human lymphoblastoid cell line (LYMP1-003) purchased from Coriell Institute.\nNCGC Assay Protocol Summary:\nThe MultiTox-Fluor Cytotoxicity Assay (Promega) is a homogeneous method to simultaneously measure the relative number of live and dead cells in culture by detecting changes in cell membrane integrity. There are two fluorogenic peptide substrates in the assay reagent. Viable cells are determined when the cell-permeant substrate (GF-AFC) enters the cell and is cleaved by protease from live cells resulting in liberated fluorophore. […] The dead cells are determined by using fluorogenic cell-impermeant peptide substrate (bis-AAF-R110) which cleaved by dead cell proteases leaking from damaged cell membrane.\nUsing the MultiTox-Fluor Cytotoxicity Assay, the relative number of dead cells was measured in the lymphoblastoid cell line with complete culture medium following compound treatment for 16 hours. […] AC50 values were determined from concentration-response data modeled with the standard Hill equation. […]"}}, "note": "Records with an inconclusive call do not appear. Where a call stands in place of a potency, no number is given. Calls of active or inactive are those of the source. Unless noted, the call rests on the fitted dose curve; in most records, active means well fitted curve in the direction sought with a large enough effect; inconclusive means small, poorly fitted or top-dose-only effect, or another doubt; inactive means no such curve, though single readings can be large; an effect the other way counts as inactive or inconclusive.", "data": [{"smiles": "N=C(N)SCCc1cnc[nH]1", "values": [{"measurement": "Potency", "setting": "[1]", "result": "inactive"}, {"measurement": "outcome", "setting": "[2]", "result": "inactive"}]}, {"smiles": "C#CCn1c(=O)c2c(ncn2C)n(C)c1=O", "values": [{"measurement": "Potency", "setting": "[1]", "result": "inactive"}, {"measurement": "outcome", "setting": "[2]", "result": "inactive"}]}, {"smiles": "NC1(C(=O)O)CC1", "values": [{"measurement": "Potency", "setting": "[1]", "result": "inactive"}, {"measurement": "outcome", "setting": "[2]", "result": "inactive"}]}, {"smiles": "COc1ccccc1N1CCN(CCCNc2c(C)c(=O)n(C)c(=O)n2C)CC1", "values": [{"measurement": "Potency", "setting": "[1]", "result": "inactive"}, {"measurement": "outcome", "setting": "[2]", "result": "inactive"}]}, {"smiles": "O=C(O)C1CCNCC1", "values": [{"measurement": "Potency", "setting": "[1]", "result": "inactive"}, {"measurement": "outcome", "setting": "[2]", "result": "inactive"}]}, {"smiles": "CCCCCCCCCCCCCCSCC(=O)O", "values": [{"measurement": "Potency", "setting": "[1]", "result": "inactive"}, {"measurement": "outcome", "setting": "[2]", "result": "inactive"}]}, {"smiles": "CC(=O)C(C)=O", "values": [{"measurement": "Potency", "setting": "[1]", "result": "inactive"}, {"measurement": "outcome", "setting": "[3]", "result": "inactive"}, {"measurement": "outcome", "setting": "[4]", "result": "inactive"}, {"measurement": "outcome", "setting": "[5]", "result": "inactive"}, {"measurement": "outcome", "setting": "[2]", "result": "inactive"}, {"measurement": "outcome", "setting": "[6]", "result": "inactive"}, {"measurement": "outcome", "setting": "[7]", "result": "inactive"}, {"measurement": "outcome", "setting": "[8]", "result": "inactive"}]}, {"smiles": "O=c1[nH]c(=O)c2nc3ccccc3nc2[nH]1", "values": [{"measurement": "Potency", "setting": "[1]", "result": "inactive"}, {"measurement": "outcome", "setting": "[2]", "result": "inactive"}]}, {"smiles": "Nc1ncnc2c1ncn2C1CCCC1", "values": [{"measurement": "Potency", "setting": "[1]", "result": "inactive"}, {"measurement": "outcome", "setting": "[2]", "result": "inactive"}]}, {"smiles": "Nc1nc2[nH]c(=O)cnc2c(=O)[nH]1", "values": [{"measurement": "Potency", "setting": "[1]", "result": "inactive"}, {"measurement": "outcome", "setting": "[2]", "result": "inactive"}]}, {"smiles": "O=C(O)c1ccccc1Nc1cccc(OCc2ccc3ccccc3n2)c1", "values": [{"measurement": "Potency", "setting": "[1]", "result": "inactive"}, {"measurement": "outcome", "setting": "[2]", "result": "inactive"}]}, {"smiles": "CC[C@H](NC(=O)c1c(C)c(-c2ccccc2)nc2ccccc12)c1ccccc1", "values": [{"measurement": "Potency", "setting": "[1]", "result": "inactive"}, {"measurement": "outcome", "setting": "[2]", "result": "inactive"}]}, {"smiles": "CCCCCCCCCCCCCCC[C@H](O)[C@H](N)CO", "values": [{"measurement": "Potency", "setting": "[1]", "result": "inactive"}, {"measurement": "outcome", "setting": "[2]", "result": "inactive"}]}, {"smiles": "NC/C=C\\C(=O)O", "values": [{"measurement": "Potency", "setting": "[1]", "result": "inactive"}, {"measurement": "outcome", "setting": "[2]", "result": "inactive"}]}, {"smiles": "Cn1c(=O)c2[nH]c(-c3ccc(S(=O)(=O)O)cc3)nc2n(C)c1=O", "values": [{"measurement": "Potency", "setting": "[1]", "result": "inactive"}, {"measurement": "outcome", "setting": "[2]", "result": "inactive"}]}, {"smiles": "NC(=O)c1ccccc1", "values": [{"measurement": "Potency", "setting": "[1]", "result": "inactive"}, {"measurement": "outcome", "setting": "[3]", "result": "inactive"}, {"measurement": "outcome", "setting": "[4]", "result": "inactive"}, {"measurement": "outcome", "setting": "[5]", "result": "inactive"}, {"measurement": "outcome", "setting": "[2]", "result": "inactive"}, {"measurement": "outcome", "setting": "[6]", "result": "inactive"}, {"measurement": "outcome", "setting": "[8]", "result": "inactive"}]}, {"smiles": "Nc1nc2ccc(Cl)cc2c2nc(-c3ccco3)nn12", "values": [{"measurement": "Potency", "setting": "[1]", "result": "inactive"}, {"measurement": "outcome", "setting": "[2]", "result": "inactive"}]}, {"smiles": "CC(C)(CO)Cc1cc(C(C)(C)C)c(O)c(C(C)(C)C)c1", "values": [{"measurement": "Potency", "setting": "[1]", "result": "inactive"}, {"measurement": "outcome", "setting": "[2]", "result": "inactive"}]}, {"smiles": "C[N+](C)(C)CC=O", "values": [{"measurement": "Potency", "setting": "[1]", "result": "inactive"}, {"measurement": "outcome", "setting": "[2]", "result": "inactive"}]}]}
